One may read the AC50 as the midpoint of the concentration-response curve, whichever way the signal moves.

Structures are written as SMILES. Inconclusive results are not listed. Calls of active or inactive are those of the source. Rule for the calls: active = hit-call score of the fitted dose curve at least 0.9, where 1 is the maximum; inconclusive = response in the unintended direction; inactive = score below 0.9.

The test can be described thus: IUF_NPC1_cytotoxicity_72hr: Cytotoxicity Assessment at 72 hours in the Leibniz Research Institute for Environmental Medicine (IUF) Neural Progenitor Cell Proliferation Assay (NPC1) (AID 2284332).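 Note: rising LDH signal means more cytotoxicity.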 On the procedure: IUF_NPC1 is a cell-based, multiplexed assay that uses hNPC, a human primary neural progenitor cells, with measurements taken at 72 hours after chemical dosing in a 96-well plate. Human neural progenitor cells (hNPC) are generated from human fetal brain cortex at gestational week (GW) 16-19. Grown in suspension culture and under proliferative conditions (proliferation media and growth factors), these cells represent neural progenitor cell proliferation. In the NPC1 assay, hNPC's are exposed to the test compound for 72h. Cell proliferation is assessed as an increase in sphere area using automated phase contrast imaging and as incorporation of Bromodeoxyuridine (BrdU) during DNA synthesis using a luminescence-based cell proliferation ELISA. In parallel, the cell viability is assessed using an alamar blue viability assay and the cytotoxicity using a lactate dehydrogenase dependent membrane integrity assay.IUF_NPC1_cytotoxicity_72hr is one of 4 assay components measured from the IUF_NPC1 assay. It is designed to measure cytotoxicity at 72 hrs due to loss of membrane integrity. LDH measurements are performed from medium supernatants of each well and are based on the reduction of resazurin to resorufin measured as fluorescence signal (relative fluorescence unit) in a multiplate reader. Data from the IUF_NPC1_cytotoxicity_72hr component was analyzed at the endpoint IUF_NPC1_cytotoxicity_72hr in the positive analysis fitting direction relative to the dynamic range and baseline of activity. Using a type of viability reporter, gain-of-signal activity can be used to understand cytotoxicity effects.
After the cell expansion period, the cells are cultured for up to four weeks in which they are passaged every week. Between one to three days after passaging, depending on the size chosen for passaging, spheres at a size of 0.3 mm are used in the assay. For the assessment of neural progenitor cell proliferation, the spheres are plated in poly-Hema coated 96-well U-bottom plates filled with proliferation medium containing growth factors (EGF and FGF). One 0.25 - 0.35 mm big sphere is plated in the middle of each well. Within 3 days NPCs proliferate and grow in size. Cultivation during the test method is performed at 37C and 5% CO2 at a pH of 7.2-7.6. As a positive control, spheres are cultivated in the absence of growth factors (EGF and FGF), which dramatically reduces proliferation. Exposure starts on the plating day (day 0) and is continued over three days, without chemical renewal, until the experiment is terminated. The assay is terminated by the assessment of cell viability, cytotoxicity, and proliferation by BrdU. All endpoints are generated from the same experimental run and from each well/sphere in the 96-well plate.
For the compound `COP(=S)(OC)Oc1nc(Cl)c(Cl)cc1Cl`, the compound was called inactive.
Turning to `CO/C=C(/C(=O)OC)c1ccccc1Oc1cc(Oc2ccccc2C#N)ncn1`, the call was inactive.
Same read-out and setting: to `N#Cc1nn(-c2c(Cl)cc(C(F)(F)F)cc2Cl)c(N)c1S(=O)C(F)(F)F` (centres undefined) belongs “inactive”.
The same measure, in the same setting: for `C=CC1(C)OC(=O)N(c2cc(Cl)cc(Cl)c2)C1=O` (centres undefined) the value was “inactive”.
Still for that read-out and setting: to `CCOC(=O)CC(SP(=S)(OC)OC)C(=O)OCC` (centres undefined) belongs “inactive”; to `CCCCC(CC)COC(=O)c1ccccc1C(=O)OCC(CC)CCCC` (centres undefined), “inactive”; to `CCOc1cc(Oc2ccc(C(F)(F)F)cc2Cl)ccc1[N+](=O)[O-]`, “inactive”.
Turning to `COP(N)(=O)SC` (centres undefined), the call was inactive.
For the compound `COC(=O)N(OC)c1ccccc1COc1ccn(-c2ccc(Cl)cc2)n1`, the compound was called inactive.
The same measure, in the same setting: to `CCCCOC(=O)c1ccccc1C(=O)OCCCC` belongs “inactive”; to `CNC(=O)ON=CC(C)(C)SC`, “inactive”.
As for `CN(C)C(=S)SSC(=S)N(C)C`, the AC50 was 20.5 µM (active).
As to `CC(C)(C)c1ccc(CSc2cnn(C(C)(C)C)c(=O)c2Cl)cc1`, the compound was called inactive.
Still for that read-out and setting: to `Cc1ccc(-c2c(Cl)nc(C#N)n2S(=O)(=O)N(C)C)cc1` belongs “inactive”.

These data come from PubChem BioAssay (EPA / NIEHS).
